uPA surface inh: blocks generation of uPA at the cell surface; cell surface uPA generation assay, qHTS; hit rate 0.31% among 330,000; Potency, µM (titrated, usually from 38.3 µM), usual class: inhibitors; active = well fitted inhibition curve with a large enough effect; inconclusive = small, poorly fitted or top-dose-only effect; inactive = no such curve, though single readings can be large or run the other way; tested in mouse RAW 264.7 cells; note: nearly all actives have a fitted effect of over 55% in size
Mito fusion yeast: blocks mitochondrial division or promotes mitochondrial fusion; S. cerevisiae fusion-defective mutant growth rescue, CellTiterGlo 48 h; Potency, µM (titrated, usually from 46.1 µM), usual class: activators; hit rate 0.23% among 320,000; AID 485298; note: nearly all actives have a fitted effect of over 45% in size
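Yeast fusion mutant, YPEG (non-fermentable carbon), compound, 48 h at 37C non-permissive; CellTiterGlo added, 10 min RT, luminescence read. Rescued growth = division inhibition.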
RORgamma inh: blocks mouse ROR gamma transcriptional activity; AID 2551; Potency, µM (top dose mostly 53.6 µM), most hits filed as inhibitors; P51450; hit rate 5.4% among 310,000; Drosophila S2 Gal4-RORgamma UAS-luciferase reporter, 20 h; note: nearly all actives have a fitted effect of over 60% in size
Target sequence (P51450 whole entry, looked up, the tested form may be a part): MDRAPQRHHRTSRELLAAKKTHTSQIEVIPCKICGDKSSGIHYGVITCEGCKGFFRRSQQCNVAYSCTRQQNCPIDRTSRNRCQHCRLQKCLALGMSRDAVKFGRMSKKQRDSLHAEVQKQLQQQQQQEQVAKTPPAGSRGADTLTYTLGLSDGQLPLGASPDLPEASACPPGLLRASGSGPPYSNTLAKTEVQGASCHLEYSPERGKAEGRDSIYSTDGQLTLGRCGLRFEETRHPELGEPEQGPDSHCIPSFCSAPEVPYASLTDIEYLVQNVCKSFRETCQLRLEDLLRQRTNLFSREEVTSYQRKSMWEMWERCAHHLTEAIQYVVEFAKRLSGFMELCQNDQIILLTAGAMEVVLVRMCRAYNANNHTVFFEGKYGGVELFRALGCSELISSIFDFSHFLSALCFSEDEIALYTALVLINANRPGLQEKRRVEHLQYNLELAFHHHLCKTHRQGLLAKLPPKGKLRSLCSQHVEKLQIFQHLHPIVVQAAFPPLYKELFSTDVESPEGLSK
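Drosophila Schneider cells stably carrying a metallothionein-driven Gal4 DBD–ROR gamma fusion and a UAS-Photinus luciferase reporter were exposed to compound for 1 hr, then induced with copper sulfate (700 uM final) for 20 hr at ambient temperature before luminescence reading.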
Integrin act MD: integrin-mediated muscular dystrophy alleviation activation; AID 624291; Potency, µM (titrated, usually from 38.3 µM), most hits filed as activators; hit rate 0.064% among 350,000; alpha7betagal myoblasts, beta-gal FDG fluorescence, 48 h; note: nearly all actives have a fitted effect of over 60% in size
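Alpha7betagal+/- myoblasts (passage 13) were plated 16-24 hr, then exposed to compounds (1:260 dilution of DMSO stock) for 48 hours at 37C. After MPER lysis, β-galactosidase reporter activity was read as FDG fluorescence (ex 480/em 540) after 30 minutes.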
Gal4-VP16 FLuc: Gal4-VP16 reporter inhibition counter-screen; hit rate 3.5% among 310,000; AID 2546; Potency, µM (highest dose often 53.6 µM), hits mostly inhibitors; Drosophila S2 Gal4-VP16 UAS-luciferase, luminescence, 20 h;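 note: Gal4-VP16 expression switched on by copper sulfate through the metallothionein promoter; nearly all actives have a fitted effect of over 50% in size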
Chronic BCR inh: chronic active BCR signaling inhibition. Potency, µM (doses to about 46.1 µM), hits mostly inhibitors. hit rate 0.05% among 340,000. ABC-DLBCL IkBa-CBG/CBR reporter, luminescence ratio, 4 h. AID 493014; active = well fitted inhibition curve with a large enough effect in the signal ratio, with a control signal flat, not every such curve was filed as active; inconclusive = small, poorly fitted or top-dose-only effect, or effect the other way, or a change in a side signal; the % refers to the signal ratio
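TMD8 ABC-DLBCL cells carrying doxycycline-inducible green luciferase fused to IkappaBalpha plus unfused red luciferase were exposed to compounds (up to 46 uM) for 4 hrs at 37C. Activity came from the overlap-corrected green/red luminescence ratio.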
A number is an active result; - = inactive; ? = inconclusive; . = no result shown; ! = not active in a repeat; [ ] = another dose, or the depositor's remark. A selection: hits, their analogues and other compounds. The true share with any hit is near 5.5%. Unless noted, calls come from the whole dose curve; as a rule, active = well fitted curve in the direction sought with a large enough effect; inconclusive = small, poorly fitted or top-dose-only effect, or another doubt; inactive = no such curve, though single readings can be large; an effect the other way counts as inactive or inconclusive.

SMILES | uPA surface inh | Mito fusion yeast | RORgamma inh | Integrin act MD | Gal4-VP16 FLuc | Chronic BCR inh
CCOP(=S)(OCC)OCCSCC | . | . | - | . | - | .
CCOc1cc(OP(=S)(OC)OC)nc(CC)n1 | . | . | - | . | - | .
CC[C@@]1(c2ccccc2OC)ON(c2ccccc2C(F)(F)F)C1=O | ? | - | . | - | . | ?
O=C1N[C@H](Cc2ccccc2)COC(=O)[C@@H](Cc2ccc(F)cc2)C/C=C\C[C@H]1CC(=O)N(CCO)Cc1ccccc1 | ? | . | . | - | . | ?
O=C(N/N=C/c1c(O)n(CCc2ccc(F)cc2)c(=O)[nH]c1=O)c1ccccc1 | - | - | - | - | - | ?
CN1C(=O)N(C)C(=O)C2(Cc3c(nc4ccccn4c3=O)N3CCC(Cc4ccccc4)CC32)C1=O (stereo not given) | . | - | - | . | - | -
Cc1ccc(N/C(N)=N/c2nc(CSc3nnc(C)s3)cc(=O)[nH]2)c(C)c1 | 3.5µM | - | - | - | ? | ?
Cn1c(=O)oc2cc(S(=O)(=O)N3CCCc4ccccc43)ccc21 | 2.2µM | - | - | - | - | -
COc1ccc(C2=NCC(=S)Nc3ccc(Cl)cc32)cc1Cl | - | - | 2.8µM | - | 8.9µM | -
CCC(=O)CCCCC[C@@H]1NC(=O)[C@H]2CCCCN2C(=O)[C@H]([C@@H](C)CC)NC(=O)[C@H](Cc2cn(OC)c3ccccc23)NC1=O | . | . | - | . | - | .
CNC(=S)S | . | . | - | . | - | .
C=C(C)Cn1c(-c2cccs2)n[nH]c1=S | - | - | 13µM | - | 14µM | -
N#CC(C#N)=NNc1ccc([N+](=O)[O-])cc1 | - | - | ? | - | ? | -
COc1ccc(CC2NCCc3cc(OC)c(OC)cc32)cc1OC (stereo not given) | . | . | - | . | - | .
Oc1cccc(Nc2nc(-c3ccccc3)nc3ccccc23)c1 | - | - | - | - | - | ?
CCOC(=O)c1ncc2[nH]c3ccc(OCc4ccccc4)cc3c2c1COC | . | . | - | . | 4.5µM | .
CCCSP(=S)(OCC)Oc1ccc(Cl)cc1Cl (stereo not given) | . | . | - | . | - | .
COc1cccc(C(=O)C2CCCN(Cc3cccc(C)n3)C2)c1 (stereo not given) | - | - | ? | - | 14µM | ?
C(=N\Nc1ccc2ccccc2n1)/c1ccc2c(c1)OCCO2 | 2.2µM | - | 2.5µM | - | 2µM | ?
C=C(Cl)Cl | . | . | - | . | - | .
CN=C=S | . | . | - | . | - | .
COc1cc(/C=C/[N+](=O)[O-])ccc1O | ? | - | 4.5µM | - | 3.2µM | 21µM
Clc1ccc(C[n+]2c(-c3ccccc3)cc(-c3ccccc3)cc2-c2ccccc2)cc1 | ? | - | . | - | . | ?
FC(F)(F)c1cccc(-c2nc3nc(Cl)c(Cl)nc3[nH]2)c1 | ? | ? | 10µM | - | 5.6µM | ?
S=C1CN=C(c2ccccc2)c2cc(Cl)ccc2N1 | - | - | 2µM | - | 6.3µM | -
SMILES | uPA surface inh | Mito fusion yeast | RORgamma inh | Integrin act MD | Gal4-VP16 FLuc | Chronic BCR inh
CC(C)C[C@H]1CN=C(Nc2ccccc2)N1CCC(C)c1ccccc1 (stereo not given in full) | ? | - | . | - | . | ?
CC(O)CCl (stereo not given) | . | . | - | . | - | .
CCC1CN2CCc3cc(OC)c(OC)cc3C2CC1CC1NCCc2cc(OC)c(OC)cc21 (stereo not given) | . | . | 6.3µM | . | 7.1µM | .
Nc1ncnc2c1ccn2[C@@H]1O[C@H](CO)[C@@H](O)[C@H]1O | ? | . | 0.63µM | - | 1.1µM | .
CCC1=Nc2cc(C(=O)N3CCC4(CC3)OCCO4)ccc2Sc2ccc(Br)cc21 | - | 18µM | - | - | - | -
CCNCC | . | . | - | . | - | .
Cc1cnc(-n2c(=S)[nH]c3ccccc3c2=O)s1 | - | - | . | ? | . | ?
NCC(O)c1cccc(O)c1 (stereo not given) | . | . | - | . | - | .
CC(C)(C)C(=O)NC(=S)NNC(=O)c1ccc(Cl)cc1Cl | - | - | 2µM | - | ? | ?
C[C@@H]1C[C@@H]([C@H](O)CC2CC(=O)NC(=O)C2)C(=O)[C@@H](C)C1 | 0.5µM | - | 0.32µM! | . | 0.0089µM! | ?
Cc1cccn2c(=O)c3c(nc12)N1CCC(Cc2ccccc2)CC1C1(C3)C(=O)N(C)C(=O)N(C)C1=O (stereo not given) | - | 18µM | - | - | - | -
Nc1cccc(-c2nc3ccc(C(=O)c4ccccc4)cc3[nH]2)c1 | 2µM | - | - | - | - | ?
N#CSCSC#N | . | . | 1.1µM | . | 0.45µM | .
CC(C)Oc1ccc(C(=O)Nc2ccc(Cl)c(S(=O)(=O)Nc3ccc(Cl)cc3)c2)cc1 | ? | - | ? | - | ? | ?
Fc1ccc(C[n+]2c(-c3ccccc3)cc(-c3ccccc3)cc2-c2ccccc2)cc1 | 8.9µM | - | . | - | . | ?
Cc1c(C(=O)c2cccc3ccccc23)c2cccc3c2n1[C@H](CN1CCOCC1)CO3 | ? | 9.2µM | ? | . | - | .
CC1(NC(=O)CC(c2ccccc2)(c2ccccc2)c2ccccc2)CCN(CCCc2ccccc2)C1=O (stereo not given) | ? | ? | . | - | . | ?
CCOC(=O)/C(C#N)=C1/SC(C)C(=O)N1c1ccc(Br)cc1 (stereo not given) | - | - | 11µM | - | - | -
O=c1[nH]cc(F)c(=O)[nH]1 | ? | 2.9µM! | - | . | - | ?
C=CC(C)=O | . | . | - | . | - | .
CCCCNS(=O)(=O)c1ccc2nc(SCC(=O)Nc3sccc3C#N)[nH]c2c1 | - | - | - | - | 13µM | ?
Oc1ccc(CCNc2ncnc3ccc(Cl)cc23)cc1 | ? | - | ? | . | 6.3µM | ?
O=c1[nH]c(=S)n(Cc2ccc(F)cc2)c(O)c1C=NCC1CCCO1 (stereo not given) | - | - | - | - | - | ?
CC#C[C@]1(O)CC[C@H]2C3C=C(C)C4=CC(=O)C=C[C@]4(C)[C@H]3[C@@H](O)C[C@@]21C (stereo not given in full) | . | . | - | . | - | .
CCC(CC)NCc1c[nH]c2ccccc12 | 4.5µM | - | - | - | - | -
O=C1CN=C(c2ccccc2)c2c(sc3c2CCCC3)N1 | 4.5µM | - | - | . | - | ?
S=c1[nH]nc(-c2ccco2)n1/N=C/c1cccs1 | - | - | - | - | ? | -
COC(=O)[C@@]1(OC)C[C@@H]2O[C@@]1(C)n1c3ccccc3c3c4c(c5c6ccccc6n2c5c31)C(=O)N(C)C4 | . | . | -[10 µM] | . | -[10 µM] | .
